# Source: PubChem BioAssay AID1240 (Sanford-Burnham Center for Chemical Genomics, 2008)
# The whole screen tested about 50,000 compounds, of which about 800 (1.6%) showed an effect of 50% or more. The sample holds strong results, similar compounds and a random draw of the others, so the mix is not that of the screen.
# Biological target: Bcl-2-like protein 10 (Homo sapiens) (UniProt Q9HD36)
# Assay: Phenotype converters, Bcl-B/TR3 peptide binding displacement, primary biochemical FP (AID 1240);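 further: 0% = Bcl-B with tracer peptide and DMSO and 100% = tracer peptide lacking Bcl-B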
# Details: GST-Bcl-B / FITC-TR3 peptide fluorescence polarization; stronger effect = higher value; compound at 3.75 mg/L
# Bcl-2-like protein 10 (Homo sapiens), sequence (Q9HD36 whole entry, looked up): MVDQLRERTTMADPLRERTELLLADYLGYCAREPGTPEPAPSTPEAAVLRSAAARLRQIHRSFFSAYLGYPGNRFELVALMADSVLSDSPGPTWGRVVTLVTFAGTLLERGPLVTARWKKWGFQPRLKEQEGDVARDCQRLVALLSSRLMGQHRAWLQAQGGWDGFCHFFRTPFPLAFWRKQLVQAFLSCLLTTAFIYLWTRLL
row,SMILES,displacement
1,COc1ccc(CN2CCN(Cc3cc(Br)ccc3O)CC2)c(OC)c1,1.4%
2,CCOC(=O)c1c(NC(=O)c2cc(Cl)ccc2[N+](=O)[O-])sc(C(=O)N(CC)CC)c1C,-1.1%
3,Cc1ccc(C(=O)O)cc1N1C(=O)c2ccc(C(=O)O)cc2C1=O,6.5%
4,COc1ccc(Cc2noc(COc3ccc(Cl)cc3)n2)cc1,2.7%
5,COc1cc([N+](=O)[O-])ccc1-c1ccc(/C=C(/C#N)C(=O)Nc2cccc(Br)c2)o1,92.4%
6,CC(=O)NC1=NC(=O)/C(=C\c2ccc(Cl)cc2)S1,133%
7,CN1C(=O)NC(=O)/C(=C/c2ccc(-c3cccc(Cl)c3Cl)o2)C1=O,74.5%
8,CN(C)c1ccc(-c2nc3cc(NC(=O)c4cccc(Br)c4)ccc3o2)cc1,62.5%
9,COC(=O)C1=C(C)N(c2cccc(C)c2)C(=O)/C1=C\c1ccc(C(=O)O)cc1,6.9%
10,COc1ccc(N2CC(C(=O)N/N=C/c3cccs3)CC2=O)cc1 (centres undefined),65%
11,CCCCS(=O)CC(O)COC(C)C (centres undefined),-1.5%
12,CCOC(=O)CNC1CC(C)(C)NC(C)(C)C1,-1.2%
13,O=C(Nc1ccc(-c2nc3ccccc3s2)c(O)c1)c1ccc2c(c1)OCCO2,-3.8%
14,O=C1NC(=Nc2cccc(O)c2)S/C1=C\c1cccc(O)c1,1.9%
15,O=C(CCN1C(=O)/C(=C/c2cccs2)SC1=S)Nc1ccc(F)cc1,10.6%
16,CCOC(=O)C1=C(O)/C(=C\c2ccc(OCC)cc2)N=C1C,18.1%
17,COC(=O)c1cc(C(=O)Nc2ccccn2)cc([N+](=O)[O-])c1,-1.3%
18,C=CCN1C(=O)/C(=C\c2cn(CCOc3cccc(OC)c3)c3ccccc23)SC1=S,91.7%
19,COc1cc(/C=N/NC(=O)/C(=C\C=C\c2ccccc2)NC(=O)c2ccccc2)cc(OC)c1O,-2.3%
20,O=C1C2C(c3ccc(Cl)cc3)OC3(C(=O)c4ccccc4C3=O)C2C(=O)N1c1ccc(F)c([N+](=O)[O-])c1 (centres undefined),5.6%
21,CCOc1cc(/C=C2\C=C(c3ccc(OC)cc3)OC2=O)ccc1OC(C)=O,92.4%
22,COc1ccc(OC)c(/C=C(/C#N)C(=O)Nc2cccc(Br)c2)c1,100%
23,C/C(=N/NC(=O)c1cccnc1)c1cc(O)ccc1O,-12%
24,COc1ccc(C(=O)CN2CCN(CCN3C(=O)c4cccc5cccc(c45)C3=O)CC2)cc1,9.4%
25,CC1CCCCN1C(=O)c1cc2nc(-c3cccs3)cc(C(F)(F)F)n2n1 (centres undefined),18.3%

row,SMILES,displacement
1,CCn1nnnc1-c1ccc(OC)c(S(=O)(=O)Nc2ccc(Cl)cc2)c1,9.3%
2,Cc1ccc(-c2nc3ccccc3o2)cc1NC(=O)/C=C/c1cccc([N+](=O)[O-])c1,74.2%
3,COc1ccc(C(=O)/C=C\Nc2ccc(Cl)cn2)cc1,-23.9%
4,Cc1ccc([N+](=O)[O-])cc1S(=O)(=O)N1CCOCC1,5.1%
5,CCCc1[nH]n(-c2nc3ccccc3s2)c(=O)c1C=NCCc1ccccc1,-1%
6,O=c1nc(/C=C/c2ccc(-c3ccc([N+](=O)[O-])cc3Cl)o2)cc(C(F)(F)F)[nH]1,11.9%
7,O=C(c1ccccc1)N1CCN(CCCc2ccccc2)CC1,-9.4%
8,CCN(CC)c1ccc(/C=C2/C(=O)NN(c3ccc(C)c(Cl)c3)C2=O)c(O)c1,59.2%
9,O=S(=O)(NC(c1cccs1)C(Cl)(Cl)Cl)c1ccc(Cl)cc1 (centres undefined),7%
10,Cc1cc(C)cc(N2C(=O)NC(=O)/C(=C\c3ccccc3C)C2=O)c1,6.3%
11,C=CCNC(=O)CN(c1ccc(OC)cc1)S(C)(=O)=O,1.7%
12,CCOC(=O)C(C(C)=O)c1cc(NS(=O)(=O)c2ccc(C)cc2)c2ccccc2c1NS(=O)(=O)c1ccc(C)cc1 (centres undefined),78.8%
13,C[C@@H]1O[C@@H](Nc2ccc(Cl)cc2[N+](=O)[O-])[C@H](O)[C@H](O)[C@H]1O,54.7%
14,CCCCN1C(=O)/C(=C\c2ccc(N(CC)CC)cc2)SC1=S,-18.9%
15,COc1ccc(C)cc1NC(=O)COc1ccc(Cl)cc1C,-5.2%
16,COc1cc([N+](=O)[O-])ccc1-c1ccc(/C=C2\C(=O)NC(=O)N(c3ccc(C)c(C)c3)C2=O)o1,75.5%
17,Cc1cc(OCC(=O)NC(C)c2ccccc2)cc(C)c1Cl (centres undefined),1.4%
18,Cc1ccc(-n2c(C)cc(/C=C3\NC(=O)NC3=O)c2C)cc1C,11.1%
19,CCOc1ccc(S(=O)(=O)N(CC(=O)NC)c2ccc(C)cc2)cc1,1.7%
20,CCOc1ccc(-c2cc(C(=O)Nc3nnc(C)s3)c3ccccc3n2)cc1,6.3%
21,O=C(CN1C(=O)c2ccc([N+](=O)[O-])cc2C1=O)N1CCCCC1,-9.1%
22,O=C(CC1Nc2ccccc2NC1=O)Nc1ccc(Br)cc1 (centres undefined),-5.1%
23,Cc1ccc(-c2ccc(C(=O)Nc3ccc(N4CCOCC4)cc3)o2)cc1Cl,10.8%
24,COCCOC(=O)c1ccc(NC(=O)c2ccccc2CCc2ccccc2)cc1,7.1%
25,CC(C)N1C(=O)c2cccc3c(N4CCCCC4)ccc(c23)C1=O,9.8%

row,SMILES,displacement
1,COc1ccc(C(=O)/C=C/c2ccc(-c3ccccc3[N+](=O)[O-])o2)cc1,13.8%
2,CC(=O)NC1=NC(=O)/C(=C\c2ccc(Cl)c(Cl)c2)S1,-13.5%
3,COc1cc(NC(=O)c2cc(-c3cccs3)nc3ccccc23)c(OC)cc1Cl,55.2%
4,CC(=O)C1=C(Nc2ccc(Br)cc2)CC(C)(O)C(C(C)=O)C1c1ccc(C)cc1 (centres undefined),-4.9%
5,CC(=O)NC1=NC(=O)/C(=C\c2ccc(Br)o2)S1,1.4%
6,O=C(COc1ccc(Br)cc1)Nc1ccc2nn(-c3ccc(F)cc3)nc2c1,50.3%
7,CCN1C(=O)/C(=C\c2ccc(OCc3ccccc3Cl)cc2)SC1=S,15.9%
8,CCN1C(=O)N(CC)C2C1N(COC(C)=O)C(=O)N2COC(C)=O (centres undefined),1.5%
9,CC(C)NC(=O)C12CC3CC(C1)CC(C(=O)NC(C)C)(C3)C2,1.3%
10,COc1cc(OC)c(/C=C2/SC(NC(C)=O)=NC2=O)cc1Br,138%
11,COc1cccc(OCCNC(=O)c2cc(OC)c(OC)c(OC)c2)c1,11.6%
12,Cc1ccc(/C=C2\SC(=S)N(CCC(=O)Nc3nccs3)C2=O)cc1,19.4%
13,COc1ccc(Br)cc1C(=O)Nc1cccc(-c2nc3ncccc3o2)c1C,-3.8%
14,O=C(O)CN1C(=O)/C(=C\c2ccc(-c3ccccc3Cl)o2)SC1=S,-121%
15,COc1ccc(N2C(=O)C3C4C=CC(C5CC45)C3C2=O)c([N+](=O)[O-])c1 (centres undefined),12.7%
16,CCOc1ccc(/C=C2\SC(=S)N(CCC(=O)N3CCOCC3)C2=O)cc1,100%
17,COc1ccc(C2NCCc3c2[nH]c2ccccc32)cc1OC (centres undefined),8.4%
18,CCOc1ccc(-c2csc(/C(C#N)=C/c3ccco3)n2)cc1,-6%
19,N#C/C(=C/c1cccc(Cl)c1)c1nc(-c2ccc(Cl)cc2)cs1,-4.7%
20,C=CCNC(=O)c1ccc(OCc2ccccc2)cc1,10.2%
21,O=C(Nc1ccc2c(c1)OCCO2)c1cc2ccccc2o1,-6.3%
22,O=C(c1ccc(-c2ccccc2)cc1)N1CCN(Cc2ccc3c(c2)OCO3)CC1,-1.6%
23,Cc1cccc(NC(=O)CN(c2ccc(C(C)C)cc2)S(=O)(=O)c2ccccc2)c1,2.4%
24,O=[N+]([O-])c1cc(C(F)(F)F)ccc1N/N=C/c1ccc(F)cc1,6.3%
25,Cc1cccc(N2C(=O)c3ccc(-c4ccc5c(c4)C(=O)N(c4cccc(C)c4)C5=O)cc3C2=O)c1,6.7%

row,SMILES,displacement
1,COc1ccc(Cl)cc1NC(=O)C1=C(C)NC(=S)NC1c1ccc(F)cc1 (centres undefined),11.9%
2,CC(=O)NC1=NC(=O)/C(=C\c2cn(C)c3ccccc23)S1,123%
3,CC1(C)Cc2ccccc2C(/C(=N\O)C(=O)c2ccccc2)=N1,13.1%
4,Cc1ccc(-n2cc(/C=c3\sc4nc5cc(C)c(C)cc5n4c3=O)cn2)cc1C,-8.9%
5,Cc1cccc(NC(=O)C2C(c3ccccc3)=C2c2ccccc2)c1C,5.5%
6,Cc1cc(Cl)ccc1OCC(=O)NCC1CCCO1 (centres undefined),1.4%
7,CC(=O)Nc1ccccc1NC(=O)c1ccc(Cl)cc1,11.4%
8,COc1cccc(/C=N/NC(=O)c2cccc(N3CCCC3=O)c2)c1,-3.5%
9,O=[N+]([O-])c1c(NC2CC2)ncnc1NC1CC1,10.9%
10,COC(=O)C1=C(C)N=c2s/c(=C\c3ccc(Cl)cc3)c(=O)n2C1c1ccc(OC)c(OC)c1 (centres undefined),9.9%
11,CCOC(=O)C1=C(O)/C(=C/c2ccc(N(C)C)cc2)SC1=Nc1ccc(OC)cc1,3.8%
12,Cc1ccc(C)c(NC(=O)c2c(-c3ccccc3Cl)noc2C)c1,9.9%
13,COc1ccc(C2=C/C(=C/c3ccccc3OC)C(=O)O2)cc1,85.1%
14,CC1=NN(c2ccc(S(N)(=O)=O)cc2)C(=O)/C1=C\c1ccc(-c2ccc(C)c(Cl)c2)o1,4%
15,O=C1c2ccccc2-c2c(NC3CCCCC3)c(=O)[nH]c3cccc1c23,150%
16,CCOC(=O)C1=C(C)NC(=O)NC1c1cc(OC)c(OC)c(OC)c1 (centres undefined),9.3%
17,COC(=O)c1cccc(N2C(=O)C=CC2=O)c1,1%
18,Cc1ccccc1NC(=O)CN(c1ccc(Oc2ccccc2)cc1)S(C)(=O)=O,1.7%
19,C=CCN1C(=O)/C(=C\C=C\c2ccccc2)SC1=S,6.3%
20,O=C1OC(c2cccc(Cl)c2)=N/C1=C\c1ccc(OC(=O)c2cccc([N+](=O)[O-])c2)cc1,71.9%
21,COCCOC(=O)c1c(C)oc2ccc(OCc3c(F)cccc3Cl)cc12,6.9%
22,O=C1NC(=O)N(c2ccc(Cl)cc2)C(=O)/C1=C/c1ccc(-c2ccc(Cl)c(C(=O)O)c2)o1,72.5%
23,NNC(=O)COc1ccc2c(c1Br)CCCC2,-25.1%
24,O=C1c2ccccc2C(=O)C1(Nc1ccc(F)cc1)c1ccccc1,17.4%
